# According to publication PMC7862700, “An all-to-all approach to the identification of sequence-specific readers for epigenetic DNA modifications on cytosine”:
# Columns and labels:
# Assay in all cases: DAPPL (digital affinity profiling via proximity ligation, sequencing); 10 mM Tris-HCl pH 7.5, 50 mM NaCl, 1 mM DTT, 4% glycerol, room temperature, 30 min; GST-TFs on glutathione beads, 16-mer random dsDNA library, 0.1% formaldehyde crosslink after washing; high values mean tight binding
# FEV = target: T1, FEV (Homo sapiens, UniProt Q99581 1-238); settings: protein: recombinant; tags: N-terminal GST; dsDNA, one strand shown
# T1 sequence: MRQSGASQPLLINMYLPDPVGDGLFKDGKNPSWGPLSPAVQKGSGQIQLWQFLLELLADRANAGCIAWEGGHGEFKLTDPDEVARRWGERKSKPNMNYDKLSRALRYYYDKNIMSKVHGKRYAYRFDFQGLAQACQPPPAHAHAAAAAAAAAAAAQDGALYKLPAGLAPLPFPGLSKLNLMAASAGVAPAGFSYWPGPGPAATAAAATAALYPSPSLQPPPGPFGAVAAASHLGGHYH
# Procedure, shortened: (§1)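 Human transcription factors fused to GST were expressed in yeast, captured on glutathione beads, given DNA barcodes and pooled with a GST-only negative control. Pools were incubated with 200 nmole of a 16-mer random double-stranded DNA library in Tris/NaCl/DTT/glycerol buffer at room temperature for 30 min. They were then washed, crosslinked with 0.1% formaldehyde, proximity-ligated (BsaI/T4 ligase, 1 h, 37 °C), PCR-amplified and sequenced on an Illumina NextSeq500. Binding signal is each 6-mer's read frequency for a factor divided by its frequency for the GST control.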
# ETV5 = ETV5 (Homo sapiens, UniProt P41161 1-510); settings: protein: recombinant; tags: N-terminal GST; dsDNA, one strand shown
# Procedure, shortened: as §1
# HSF1 = HSF1 (Homo sapiens, UniProt Q00613 1-529); settings: protein: recombinant; tags: N-terminal GST; chain copies: 3; dsDNA, one strand shown
# Procedure, shortened: as §1
# SPIC = target: T2, SPIC (Homo sapiens, UniProt Q8N5J4 1-248); settings: protein: recombinant; tags: N-terminal GST; dsDNA, one strand shown
# T2 sequence: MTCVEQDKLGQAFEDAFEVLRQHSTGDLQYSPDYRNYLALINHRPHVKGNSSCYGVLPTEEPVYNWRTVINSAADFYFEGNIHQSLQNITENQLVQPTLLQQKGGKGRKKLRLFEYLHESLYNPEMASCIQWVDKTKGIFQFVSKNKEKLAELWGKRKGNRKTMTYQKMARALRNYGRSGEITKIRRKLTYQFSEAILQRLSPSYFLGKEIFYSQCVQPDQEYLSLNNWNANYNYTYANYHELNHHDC
# Procedure, shortened: as §1
# ELF4 = ELF4 (Homo sapiens, UniProt Q99607 1-663); settings: protein: recombinant; tags: N-terminal GST; dsDNA, one strand shown
# Procedure, shortened: as §1
# ELK4 = target: T3, ELK4 (Homo sapiens, UniProt P28324-2 1-405); settings: protein: recombinant; tags: N-terminal GST; dsDNA, one strand shown
# T3 sequence: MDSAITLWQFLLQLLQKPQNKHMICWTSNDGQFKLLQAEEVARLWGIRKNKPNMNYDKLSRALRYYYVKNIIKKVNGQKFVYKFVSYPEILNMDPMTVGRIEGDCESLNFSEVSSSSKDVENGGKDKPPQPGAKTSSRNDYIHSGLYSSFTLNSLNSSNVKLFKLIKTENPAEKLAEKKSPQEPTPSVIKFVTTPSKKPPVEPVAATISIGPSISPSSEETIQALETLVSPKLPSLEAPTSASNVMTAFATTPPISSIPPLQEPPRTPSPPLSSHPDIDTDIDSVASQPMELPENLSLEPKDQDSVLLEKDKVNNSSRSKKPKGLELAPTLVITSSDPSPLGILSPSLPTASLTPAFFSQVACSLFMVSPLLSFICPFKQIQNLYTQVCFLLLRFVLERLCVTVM
# Procedure, shortened: as §1
# ETV2 = target: T4, ETV2 (Homo sapiens, UniProt O00321 1-342); settings: protein: recombinant; tags: N-terminal GST; dsDNA, one strand shown
# T4 sequence: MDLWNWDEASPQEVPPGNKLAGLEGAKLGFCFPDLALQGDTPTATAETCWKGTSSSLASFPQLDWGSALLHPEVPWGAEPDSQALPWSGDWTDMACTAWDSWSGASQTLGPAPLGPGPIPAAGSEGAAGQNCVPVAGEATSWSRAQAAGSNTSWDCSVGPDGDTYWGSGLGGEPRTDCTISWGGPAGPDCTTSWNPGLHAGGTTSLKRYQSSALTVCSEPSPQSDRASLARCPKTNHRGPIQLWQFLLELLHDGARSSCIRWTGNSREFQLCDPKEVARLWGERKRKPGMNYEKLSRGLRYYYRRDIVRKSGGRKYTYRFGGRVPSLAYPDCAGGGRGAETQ
# Procedure, shortened: as §1
# ELF3 = target: T5, ELF3 (Homo sapiens, UniProt P78545 1-371); settings: protein: recombinant; tags: N-terminal GST; dsDNA, one strand shown
# T5 sequence: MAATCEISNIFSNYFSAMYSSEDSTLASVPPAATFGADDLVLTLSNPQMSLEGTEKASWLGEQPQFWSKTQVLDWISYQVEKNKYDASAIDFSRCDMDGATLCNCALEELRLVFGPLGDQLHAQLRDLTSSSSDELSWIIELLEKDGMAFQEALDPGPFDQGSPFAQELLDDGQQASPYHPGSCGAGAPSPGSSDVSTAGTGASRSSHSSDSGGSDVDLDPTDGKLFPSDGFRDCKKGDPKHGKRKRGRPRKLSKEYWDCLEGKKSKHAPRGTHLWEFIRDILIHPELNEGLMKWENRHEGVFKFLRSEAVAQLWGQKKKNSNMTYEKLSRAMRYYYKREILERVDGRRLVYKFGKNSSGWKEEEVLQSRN
# Procedure, shortened: as §1
# CRX = CRX (Homo sapiens, UniProt O43186 1-299); settings: protein: recombinant; tags: N-terminal GST; dsDNA, one strand shown
# Procedure, shortened: as §1
# ETV1 = ETV1 (Homo sapiens, UniProt P50549 1-477); settings: protein: recombinant; tags: N-terminal GST; dsDNA, one strand shown
# Procedure, shortened: as §1
# ERF = target: T6, ERF (Homo sapiens, UniProt P50548 1-548); settings: protein: recombinant; tags: N-terminal GST; dsDNA, one strand shown
# T6 sequence: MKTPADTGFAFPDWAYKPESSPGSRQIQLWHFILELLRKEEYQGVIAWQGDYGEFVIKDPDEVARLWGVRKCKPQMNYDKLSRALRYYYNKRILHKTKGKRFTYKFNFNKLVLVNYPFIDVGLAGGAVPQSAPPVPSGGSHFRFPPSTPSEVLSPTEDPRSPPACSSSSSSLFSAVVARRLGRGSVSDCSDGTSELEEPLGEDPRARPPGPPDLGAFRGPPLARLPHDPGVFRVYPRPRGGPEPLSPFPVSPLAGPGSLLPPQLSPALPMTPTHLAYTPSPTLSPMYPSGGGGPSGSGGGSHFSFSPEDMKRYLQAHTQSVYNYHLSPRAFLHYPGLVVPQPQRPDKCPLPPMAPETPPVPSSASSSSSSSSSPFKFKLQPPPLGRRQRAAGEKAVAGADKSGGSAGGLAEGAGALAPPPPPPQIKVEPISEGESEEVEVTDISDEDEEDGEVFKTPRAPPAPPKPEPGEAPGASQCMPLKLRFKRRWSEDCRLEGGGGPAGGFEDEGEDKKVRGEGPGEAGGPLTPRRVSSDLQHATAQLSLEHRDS
# Procedure, shortened: as §1
# ETV3L = target: T7, ETV3L (Homo sapiens, UniProt Q6ZN32 1-361); settings: protein: recombinant; tags: N-terminal GST; dsDNA, one strand shown
# T7 sequence: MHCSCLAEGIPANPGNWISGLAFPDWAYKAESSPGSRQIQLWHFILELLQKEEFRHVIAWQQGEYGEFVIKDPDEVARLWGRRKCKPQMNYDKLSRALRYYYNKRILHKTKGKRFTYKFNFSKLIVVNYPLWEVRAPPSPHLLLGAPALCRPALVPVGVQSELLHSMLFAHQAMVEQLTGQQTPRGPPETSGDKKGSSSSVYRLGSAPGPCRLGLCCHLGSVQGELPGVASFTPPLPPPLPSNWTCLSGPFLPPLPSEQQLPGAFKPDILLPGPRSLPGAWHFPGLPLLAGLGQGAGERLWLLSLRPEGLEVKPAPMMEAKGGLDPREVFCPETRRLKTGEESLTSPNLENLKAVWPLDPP
# Procedure, shortened: as §1
# ETS2 = target: T8, ETS2 (Homo sapiens, UniProt P15036 1-469); settings: protein: recombinant; tags: N-terminal GST; dsDNA, one strand shown
# T8 sequence: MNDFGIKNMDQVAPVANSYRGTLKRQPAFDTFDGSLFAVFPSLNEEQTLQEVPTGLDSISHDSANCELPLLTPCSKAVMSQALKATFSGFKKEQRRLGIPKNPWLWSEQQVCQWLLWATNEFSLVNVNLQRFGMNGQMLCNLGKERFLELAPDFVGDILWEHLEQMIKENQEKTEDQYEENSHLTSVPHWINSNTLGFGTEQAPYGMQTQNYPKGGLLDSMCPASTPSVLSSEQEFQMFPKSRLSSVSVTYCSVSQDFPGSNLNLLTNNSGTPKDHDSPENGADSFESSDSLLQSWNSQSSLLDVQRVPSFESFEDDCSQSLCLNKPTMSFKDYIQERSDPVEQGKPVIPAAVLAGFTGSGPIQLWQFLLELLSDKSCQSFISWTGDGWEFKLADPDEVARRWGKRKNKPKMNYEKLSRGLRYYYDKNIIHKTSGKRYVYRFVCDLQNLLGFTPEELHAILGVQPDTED
# Procedure, shortened: as §1
# SPDEF = target: T9, SPDEF (Homo sapiens, UniProt O95238 1-335); settings: protein: recombinant; tags: N-terminal GST; dsDNA, one strand shown
# T9 sequence: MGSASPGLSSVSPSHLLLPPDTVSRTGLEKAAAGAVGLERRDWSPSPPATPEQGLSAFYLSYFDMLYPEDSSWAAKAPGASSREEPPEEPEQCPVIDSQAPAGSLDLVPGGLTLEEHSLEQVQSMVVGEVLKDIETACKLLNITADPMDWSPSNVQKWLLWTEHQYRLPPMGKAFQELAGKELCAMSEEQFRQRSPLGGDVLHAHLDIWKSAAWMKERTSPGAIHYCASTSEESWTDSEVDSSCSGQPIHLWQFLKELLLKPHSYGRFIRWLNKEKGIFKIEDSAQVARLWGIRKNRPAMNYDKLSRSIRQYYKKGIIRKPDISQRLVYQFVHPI
# Procedure, shortened: as §1
# ETV7 = target: T10, ETV7 (Homo sapiens, UniProt Q9Y603 1-341); settings: protein: recombinant; tags: N-terminal GST; dsDNA, one strand shown
# T10 sequence: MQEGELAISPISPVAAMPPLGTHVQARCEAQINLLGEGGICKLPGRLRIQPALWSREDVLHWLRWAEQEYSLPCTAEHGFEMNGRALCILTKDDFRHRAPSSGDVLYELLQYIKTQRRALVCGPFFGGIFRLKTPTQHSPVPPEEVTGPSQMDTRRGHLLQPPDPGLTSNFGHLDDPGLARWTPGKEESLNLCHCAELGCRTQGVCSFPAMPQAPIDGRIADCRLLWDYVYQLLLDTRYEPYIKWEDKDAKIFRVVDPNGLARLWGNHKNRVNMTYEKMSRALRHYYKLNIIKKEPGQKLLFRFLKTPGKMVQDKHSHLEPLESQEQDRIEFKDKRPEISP
# Procedure, shortened: as §1
# ELF5 = target: T11, ELF5 (Homo sapiens, UniProt Q9UKW6-2 1-255); settings: protein: recombinant; tags: N-terminal GST; dsDNA, one strand shown
# T11 sequence: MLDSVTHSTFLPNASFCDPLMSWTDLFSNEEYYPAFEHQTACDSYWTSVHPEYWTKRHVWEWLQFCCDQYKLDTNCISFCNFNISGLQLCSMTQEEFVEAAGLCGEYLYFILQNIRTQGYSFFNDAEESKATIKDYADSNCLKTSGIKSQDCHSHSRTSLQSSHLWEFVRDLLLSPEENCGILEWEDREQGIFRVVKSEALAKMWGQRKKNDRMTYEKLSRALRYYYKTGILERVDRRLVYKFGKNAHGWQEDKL
# Procedure, shortened: as §1
# ETV3 = target: T12, ETV3 (Homo sapiens, UniProt P41162-2 1-143); settings: protein: recombinant; tags: N-terminal GST; dsDNA, one strand shown
# T12 sequence: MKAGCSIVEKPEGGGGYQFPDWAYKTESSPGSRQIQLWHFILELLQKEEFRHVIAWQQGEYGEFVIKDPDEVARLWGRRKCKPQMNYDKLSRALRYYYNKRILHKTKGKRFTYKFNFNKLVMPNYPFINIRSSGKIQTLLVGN
# Procedure, shortened: as §1
# ETV6 = ETV6 (Homo sapiens, UniProt P41212 1-452); settings: protein: recombinant; tags: N-terminal GST; dsDNA, one strand shown
# Procedure, shortened: as §1
# Chain of ETV5 (P41161 whole entry): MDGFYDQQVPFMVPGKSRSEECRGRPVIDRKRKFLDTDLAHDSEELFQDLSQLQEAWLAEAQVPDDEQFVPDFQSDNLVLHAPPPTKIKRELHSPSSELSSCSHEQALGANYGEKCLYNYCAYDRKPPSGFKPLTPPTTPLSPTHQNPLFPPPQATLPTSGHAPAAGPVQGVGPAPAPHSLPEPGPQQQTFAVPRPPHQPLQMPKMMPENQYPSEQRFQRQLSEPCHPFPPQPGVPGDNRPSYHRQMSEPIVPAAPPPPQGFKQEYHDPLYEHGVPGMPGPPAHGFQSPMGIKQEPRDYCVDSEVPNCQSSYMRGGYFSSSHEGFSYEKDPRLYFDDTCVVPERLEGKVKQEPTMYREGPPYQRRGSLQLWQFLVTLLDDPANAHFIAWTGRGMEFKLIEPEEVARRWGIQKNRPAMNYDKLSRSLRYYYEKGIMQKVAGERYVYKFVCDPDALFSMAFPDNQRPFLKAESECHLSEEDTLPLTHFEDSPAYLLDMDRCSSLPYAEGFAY
# Chain of ETV6 (P41212 whole entry): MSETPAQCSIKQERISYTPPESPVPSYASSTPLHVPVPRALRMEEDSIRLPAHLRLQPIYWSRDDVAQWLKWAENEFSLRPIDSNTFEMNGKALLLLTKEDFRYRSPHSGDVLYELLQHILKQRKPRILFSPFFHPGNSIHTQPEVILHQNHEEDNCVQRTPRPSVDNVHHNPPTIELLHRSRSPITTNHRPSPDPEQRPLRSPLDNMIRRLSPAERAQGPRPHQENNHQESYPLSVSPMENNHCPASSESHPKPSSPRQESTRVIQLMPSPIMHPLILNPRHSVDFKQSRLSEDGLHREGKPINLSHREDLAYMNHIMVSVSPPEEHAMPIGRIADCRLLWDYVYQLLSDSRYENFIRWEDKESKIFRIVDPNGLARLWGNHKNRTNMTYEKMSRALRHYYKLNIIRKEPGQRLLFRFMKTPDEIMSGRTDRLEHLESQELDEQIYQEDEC
# Chain of ELF4 (Q99607 whole entry): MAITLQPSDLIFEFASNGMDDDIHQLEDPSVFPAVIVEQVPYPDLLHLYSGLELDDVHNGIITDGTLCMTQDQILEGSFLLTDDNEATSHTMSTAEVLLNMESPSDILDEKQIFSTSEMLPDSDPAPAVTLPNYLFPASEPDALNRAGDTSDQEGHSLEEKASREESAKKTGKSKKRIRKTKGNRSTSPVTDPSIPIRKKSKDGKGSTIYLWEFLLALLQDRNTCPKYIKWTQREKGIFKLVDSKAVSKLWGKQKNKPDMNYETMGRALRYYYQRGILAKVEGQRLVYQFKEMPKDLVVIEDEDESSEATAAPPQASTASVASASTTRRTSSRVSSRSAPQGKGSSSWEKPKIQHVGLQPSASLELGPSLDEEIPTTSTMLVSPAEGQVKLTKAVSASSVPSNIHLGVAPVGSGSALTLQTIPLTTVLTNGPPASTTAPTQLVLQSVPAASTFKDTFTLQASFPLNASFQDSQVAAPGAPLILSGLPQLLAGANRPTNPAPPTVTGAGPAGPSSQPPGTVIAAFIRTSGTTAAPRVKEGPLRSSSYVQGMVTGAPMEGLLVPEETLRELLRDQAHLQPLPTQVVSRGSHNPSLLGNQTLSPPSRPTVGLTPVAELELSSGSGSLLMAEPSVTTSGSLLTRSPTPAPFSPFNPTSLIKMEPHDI
# Chain of ETV1 (P50549 whole entry): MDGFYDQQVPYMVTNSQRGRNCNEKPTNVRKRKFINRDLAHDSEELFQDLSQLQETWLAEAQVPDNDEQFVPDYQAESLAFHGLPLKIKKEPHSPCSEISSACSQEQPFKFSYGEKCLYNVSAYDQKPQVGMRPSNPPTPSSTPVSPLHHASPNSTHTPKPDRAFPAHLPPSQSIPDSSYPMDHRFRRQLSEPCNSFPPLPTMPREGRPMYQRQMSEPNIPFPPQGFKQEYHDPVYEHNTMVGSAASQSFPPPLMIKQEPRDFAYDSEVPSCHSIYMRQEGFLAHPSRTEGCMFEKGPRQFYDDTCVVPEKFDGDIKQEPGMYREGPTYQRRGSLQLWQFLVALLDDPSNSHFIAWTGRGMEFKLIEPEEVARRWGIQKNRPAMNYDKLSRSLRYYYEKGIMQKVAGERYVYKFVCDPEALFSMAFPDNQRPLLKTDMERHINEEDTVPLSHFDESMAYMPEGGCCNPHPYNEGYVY
# Chain of HSF1 (Q00613 whole entry): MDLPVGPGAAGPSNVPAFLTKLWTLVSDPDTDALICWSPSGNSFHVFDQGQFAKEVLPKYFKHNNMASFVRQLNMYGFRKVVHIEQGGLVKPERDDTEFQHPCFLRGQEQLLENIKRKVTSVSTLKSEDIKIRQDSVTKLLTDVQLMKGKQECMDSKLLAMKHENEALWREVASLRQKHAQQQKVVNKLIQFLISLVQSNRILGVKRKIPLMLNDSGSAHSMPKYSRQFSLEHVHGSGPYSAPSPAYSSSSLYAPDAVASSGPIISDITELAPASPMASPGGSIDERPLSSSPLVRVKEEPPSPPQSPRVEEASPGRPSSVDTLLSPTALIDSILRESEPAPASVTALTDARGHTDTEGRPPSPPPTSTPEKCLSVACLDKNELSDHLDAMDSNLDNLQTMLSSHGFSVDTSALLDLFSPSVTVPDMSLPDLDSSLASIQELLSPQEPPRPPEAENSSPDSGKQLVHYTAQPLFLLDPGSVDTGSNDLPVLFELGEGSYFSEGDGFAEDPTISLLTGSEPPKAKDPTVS
# Chain of CRX (O43186 whole entry): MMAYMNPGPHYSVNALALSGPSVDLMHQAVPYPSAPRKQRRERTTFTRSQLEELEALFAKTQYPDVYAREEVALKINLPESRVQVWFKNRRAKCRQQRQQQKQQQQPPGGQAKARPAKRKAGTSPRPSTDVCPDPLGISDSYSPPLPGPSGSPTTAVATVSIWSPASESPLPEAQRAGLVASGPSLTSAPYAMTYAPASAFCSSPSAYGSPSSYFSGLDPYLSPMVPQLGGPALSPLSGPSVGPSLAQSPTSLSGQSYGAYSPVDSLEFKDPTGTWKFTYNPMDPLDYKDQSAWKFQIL
sequence,measurement,setting,value
ATTTCG,binding signal,FEV,"1.25 fold enrichment (6-mer frequency, TF over GST control)"
same,binding signal,ETV5,"1.26 fold enrichment (6-mer frequency, TF over GST control)"
same,binding signal,HSF1,"1.63 fold enrichment (6-mer frequency, TF over GST control)"
same,binding signal,SPIC,"1.26 fold enrichment (6-mer frequency, TF over GST control)"
same,binding signal,ELF4,"1.29 fold enrichment (6-mer frequency, TF over GST control)"
same,binding signal,ELK4,"1.49 fold enrichment (6-mer frequency, TF over GST control)"
same,binding signal,ETV2,"1.22 fold enrichment (6-mer frequency, TF over GST control)"
same,binding signal,ELF3,"1.2 fold enrichment (6-mer frequency, TF over GST control)"
same,binding signal,CRX,"1.45 fold enrichment (6-mer frequency, TF over GST control)"
same,binding signal,ETV1,"1.34 fold enrichment (6-mer frequency, TF over GST control)"
same,binding signal,ERF,"1.2 fold enrichment (6-mer frequency, TF over GST control)"
same,binding signal,ETV3L,"1.31 fold enrichment (6-mer frequency, TF over GST control)"
same,binding signal,ETS2,"1.3 fold enrichment (6-mer frequency, TF over GST control)"
same,binding signal,SPDEF,"1.27 fold enrichment (6-mer frequency, TF over GST control)"
same,binding signal,ETV7,"1.26 fold enrichment (6-mer frequency, TF over GST control)"
same,binding signal,ELF5,"1.27 fold enrichment (6-mer frequency, TF over GST control)"
same,binding signal,ETV3,"1.27 fold enrichment (6-mer frequency, TF over GST control)"
same,binding signal,ETV6,"1.35 fold enrichment (6-mer frequency, TF over GST control)"
